# DUSP3 inh: blocks human VHR1 dual specificity phosphatase; inhibition, % at 13.3 µM; AID 1654; recombinant VHR phosphatase, pNPP absorbance; hit rate 0.52% among 290,000; in the data active means inhibition above about 50%
# Mtb hypoxia inh: inhibitors of hypoxia-regulated fluorescent reporter in Mycobacterium tuberculosis; M. tuberculosis hypoxia-regulated fluorescent reporter, fluorescence; hit rate 0.1% among 300,000; fluorescence inhibition, % (no concentration beside the values); in the data active means fluorescence inhibition mostly above about 23%, no sharp cut-off; inactive means mostly below about 17%
# PrP 5UTR inh: inhibition of PrP 5' UTR reporter expression | cell-based PrP 5' UTR mRNA reporter, plate reader | inhibition, % (no concentration beside the values) | hit rate 0.35% among 340,000 | AID 488862; in the data active means inhibition above about 52%
# 3CLpro inhibitor: SARS-CoV 3CLpro protease inhibition; P0C6X7; recombinant SARS-CoV 3CLpro, quenched FRET peptide cleavage; inhibition, % at 6 µM; hit rate 0.14% among 290,000; in the data active means inhibition above about 12%
# PrPC surface inh: reduces human prion protein on the cell surface | P04156 | cell surface PrPC, TR-FRET read-out | inhibition, % at 13.8 µM | hit rate 0.43% among 370,000 | AID 720596; in the data active means inhibition above about 24%
# MazEF act: MazEF (E. coli) toxin RNase activation; P0AE70; FAM/BHQ RNA-DNA oligo cleavage fluorescence, 5 h; activation, % at 20 µM; hit rate 0.32% among 350,000; AID 504720; in the data active means activation above about 50%
# PrPC TRFRET cf: cell surface PrPC inhibition, TR-FRET confirmation; cell surface PrPC level; hit rate 65% among 1,500; shares compounds with PrPC surface inh; inhibition, % at 13.8 µM; in the data active means inhibition above about 25%
# LD9 cytotox: counter-screen for PrPc inhibitors: cytotoxicity in LD9 cells; shares compounds with PrPC surface inh; luminescence viability; inhibition, % at 13.8 µM; hit rate 29% among 1,500; AID 743201; in the data active means inhibition above about 9.5%
# Hits are given with their value; 0 = inactive; - = no result given. Only some compounds are listed: those with a hit (about 1.5% of all), similar ones and a draw of the others.
SMILES,DUSP3 inh,Mtb hypoxia inh,PrP 5UTR inh,3CLpro inhibitor,PrPC surface inh,MazEF act,PrPC TRFRET cf,LD9 cytotox
S=c1[nH]c2ccccc2n2c(=S)[nH]nc12,0,0,0,0,30,0,59,0
COc1cccc(S(=O)(=O)Nc2ccc(C(O)(C(F)(F)F)C(F)(F)F)cc2)c1,-,-,-,-,0,-,-,-
COc1cccc(-c2cc3c(=O)n(-c4ccccc4)c(=S)[nH]c3s2)c1,0,0,0,0,31,0,67,0
CCCCCCCCN1C(CC(=O)OC)c2cc(F)ccc2S1(=O)=O (stereo unspecified),-,0,-,-,-,-,-,-
O=C(NN=CC1C(c2ccccc2)C1(Cl)Cl)c1cccc(Cl)c1 (stereo unspecified),-,0,-,-,-,-,-,-
COC(=O)[C@@]12CCCN1C(c1ccc(-c3ccccc3)c(OC)c1)C1C(=O)N(C)C(=O)C12 (stereo partly specified),-,0,-,-,-,-,-,-
COc1ccc(C(=O)NC(=S)NNC(=O)c2cnccn2)cc1,0,0,0,0,0,0,-,-
CN(C)S(=O)(=O)c1ccc(N2CCCC2)c(C(=O)Nc2ccccc2)c1,-,0,0,-,42,0,41,0
CC(C)(C)C(=O)C(C#N)=Cc1ccc(O)cc1,-,0,-,-,-,-,-,-
Cc1ccc(S(=O)(=O)NN=Cc2ccc(OCC(=O)N3CCOCC3)cc2)cc1,-,0,-,-,-,-,-,-
COc1ccc(C(=O)Nc2ccc(NC(=O)c3cc(OC)c(OC)c(OC)c3)cn2)cc1,0,0,0,0,43,0,38,0
Cc1onc(-c2c(F)cccc2Cl)c1C(=O)Nc1nnc(C(F)(F)F)s1,0,0,0,0,62,0,81,0
Cn1cc(C2NC(=O)c3ccccc3N2)c2ccccc21 (stereo unspecified),-,-,0,-,25,0,0,0
Cc1ccccc1OCC(=O)Nc1ccc(Cc2ccncc2)cc1,0,0,0,0,25,0,0,0
Cc1ccc(NC(=O)c2cc(S(=O)(=O)N(C)C)ccc2N2CCCC2)cc1F,0,0,0,0,63,0,54,0
O=c1[nH]c(CN2CCN(c3ccc(O)cc3)CC2)nc2scc(-c3ccc(Cl)cc3)c12,0,0,0,0,26,0,39,13
COc1cc(C=Nn2cnc3c(sc4nc(C)cc(C)c43)c2=O)ccc1O,-,0,-,-,-,-,-,-
COc1cc2sc3cc(NCc4ccc5c(c4)OCO5)ccc3c(=O)c2cc1OC,-,0,0,-,39,0,67,0
CC(=O)N/C(=C\c1ccccc1)C(=O)OCc1ccc(C)cc1,0,0,0,0,0,0,-,-
Cc1ccc(S(=O)(=O)NCC(c2cccnc2)N2CCN(Cc3ccccc3)CC2)cc1 (stereo unspecified),0,0,0,0,0,0,-,-
CCN1C(=O)C2C(c3ccc(-c4ccc(OC)cc4)c(OC)c3)N[C@@](CC(C)C)(C(=O)OC)C2C1=O (stereo partly specified),-,0,-,-,-,-,-,-
Cc1ccc(-n2c(C)cc(C(=O)CSc3nncs3)c2C)cc1,0,0,0,0,39,0,34,0
CCCCCCCCCCCCCCCCn1cc[n+](C)c1,0,0,0,0,34,0,49,42
CCCC(=NNC(=O)c1ccccc1Cl)c1ccccc1,-,0,-,-,-,-,-,-
Nc1nnc(CC(=O)NN=Cc2ccc(-c3ccc(Cl)cc3Cl)o2)s1,-,0,-,-,-,-,-,-
SMILES,DUSP3 inh,Mtb hypoxia inh,PrP 5UTR inh,3CLpro inhibitor,PrPC surface inh,MazEF act,PrPC TRFRET cf,LD9 cytotox
ON=Cc1ccccc1Oc1ccc(F)cc1,-,0,-,-,-,-,-,-
CC(C)(C)C1C=C(C(=O)N2CCOCC2)OC(OCc2ccc(CO)cc2)C1 (stereo unspecified),-,0,-,-,-,-,-,-
N#CC(=Cc1ccc(O)cc1)C(N)=C(C#N)C#N,-,0,0,-,64,0,0,0
O=C(NCc1cccnc1)C(=Cc1ccc(-c2ccc(Br)cc2)o1)S(=O)(=O)c1ccccc1,-,0,-,-,-,-,-,-
COc1nc(-c2ccccc2)c2cc(Br)ccc2n1,-,0,0,-,36,0,71,0
CCN1C(=O)C2C(c3ccc(OC)cc3)N3C(=O)CN(CC4CC4)C(=O)[C@@]3(C)C2C1=O (stereo partly specified),-,0,-,-,-,-,-,-
COc1ccc(Br)cc1C1C2C=CCC[C@@]2(C)C(=O)N1Cc1ccccc1 (stereo partly specified),-,0,-,-,-,-,-,-
Cc1cccc2cc(C(c3nnnn3Cc3ccccc3)N3CCN(c4ccccc4)CC3)c(=O)[nH]c12 (stereo unspecified),0,0,0,0,59,0,0,0
COc1cc(C=NNC(=O)c2cccnc2)ccc1OC(=O)c1cccc(Br)c1,-,0,-,-,-,-,-,-
N#CC1=C2SCN(Cc3ccccc3)CN2C(=O)CC1c1cccs1 (stereo unspecified),0,0,0,0,27,0,56,0
CCCCc1c(Cc2cccc(F)c2)ncn1CCc1ccccc1OC,-,-,-,-,27,-,0,17

# Screening results (PubChem)
